Assay results taken from PMC12820563, “FoxP3 forms a head-to-head dimer in vivo and stabilizes its multimerization on adjacent microsatellites”.
Over roughly 16,000 sequences, “rpm ratio (pull-down/input)” has its median near 0.5; the highest 2% begin near 5.5. For the sample, the highest values were picked, then their nearest neighbours and some sequences at random.

These sequences were tested against T1, MBP-FoxP3dN (Mus musculus, UniProt Q99JB6 188-423) (assay: PD-seq (MBP pull-down with sequencing); 20 mM Tris-HCl pH 7.5, 100 mM NaCl, 1.5 mM MgCl2, 0.4 uM protein, 0.1 uM dsDNA library, 30 min, room temperature, amylose pull-down; high values mean tight binding). Details: protein: recombinant; tags: His6-MBP; chain copies: 2; dsDNA, one strand shown.
T1 sequence: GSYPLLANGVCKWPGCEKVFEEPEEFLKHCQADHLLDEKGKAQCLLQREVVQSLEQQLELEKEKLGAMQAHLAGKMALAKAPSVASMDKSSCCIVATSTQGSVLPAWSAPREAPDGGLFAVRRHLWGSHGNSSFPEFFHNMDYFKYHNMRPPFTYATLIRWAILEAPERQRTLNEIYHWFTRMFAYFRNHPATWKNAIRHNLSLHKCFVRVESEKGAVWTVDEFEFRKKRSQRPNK
Outline: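 Protein and DNA were mixed at 0.4 µM and 0.1 µM and held for 30 min at room temperature in Tris pH 7.5 buffer with NaCl and MgCl2; the protein was a His6-MBP-tagged, N-terminally truncated mouse FoxP3 or FoxP1 fragment from E. coli, and the DNA a Klenow-filled double-stranded degenerate library. Amylose resin captured the complexes, which were washed three times. Binding is read as reads-per-million enrichment of pull-down versus input after Illumina sequencing, with replicates pooled.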
“GATGATTGTTCTCCCAGCTGATGAATTTTTGTTATCGAGTAAACAAATTTTCCTAATCTTTCTGTTCAAGCGCCATCTAC” was tested, and the binding signal was 2.29 RPM ratio (pull-down/input). “GATGATTGTTCTCCCAGCTGATGAATTATGTTTTTCGAGTAAACAAATTTTCCTAATCTTTCTGTTCAAGCGCCATCTAC” was tested, and the binding signal was 6.33 RPM ratio (pull-down/input). With “GATGATTGTTCTCCCAGCTGATGAATTTTTTTACTCGAGTAAACAAATTTTCCTAATCTTTCTGTTCAAGCGCCATCTAC” the binding signal was 0.35 RPM ratio (pull-down/input). For “GATGATTGTTCTCCCAGCTGATGAATTGTGTCCTTCGAGTAAACAAATTTTCCTAATCTTTCTGTTCAAGCGCCATCTAC”, the binding signal was 1.89 RPM ratio (pull-down/input). In the case of “GATGATTGTTCTCCCAGCTGATGAATTGTGTGTGTCGAGTAAACAAATTTTCCTAATCTTTCTGTTCAAGCGCCATCTAC”, the binding signal is reported as 5.21 RPM ratio (pull-down/input). For “GATGATTGTTCTCCCAGCTGATGAATTTCGCCACTCGAGTAAACAAATTTTCCTAATCTTTCTGTTCAAGCGCCATCTAC”, the binding signal was 5.74 RPM ratio (pull-down/input). With “GATGATTGTTCTCCCAGCTGATGAATTCCGCACTTCGAGTAAACAAATTTTCCTAATCTTTCTGTTCAAGCGCCATCTAC” the binding signal was 1.22 RPM ratio (pull-down/input). In the case of “GATGATTGTTCTCCCAGCTGATGAATTGCGTATTTCGAGTAAACAAATTTTCCTAATCTTTCTGTTCAAGCGCCATCTAC”, the binding signal is reported as 3.53 RPM ratio (pull-down/input). In the case of “GATGATTGTTCTCCCAGCTGATGAATTTTCAACTTCGAGTAAACAAATTTTCCTAATCTTTCTGTTCAAGCGCCATCTAC”, the binding signal is reported as 0.307 RPM ratio (pull-down/input). With “GATGATTGTTCTCCCAGCTGATGAATTTCTGTAGTCGAGTAAACAAATTTTCCTAATCTTTCTGTTCAAGCGCCATCTAC” the binding signal was 0.385 RPM ratio (pull-down/input). With “GATGATTGTTCTCCCAGCTGATGAATTAGTGCGATCGAGTAAACAAATTTTCCTAATCTTTCTGTTCAAGCGCCATCTAC” the binding signal was 0.851 RPM ratio (pull-down/input). “GATGATTGTTCTCCCAGCTGATGAATTAGAATGTTCGAGTAAACAAATTTTCCTAATCTTTCTGTTCAAGCGCCATCTAC” was tested, and the binding signal was 0.671 RPM ratio (pull-down/input). With “GATGATTGTTCTCCCAGCTGATGAATTGGAACTCTCGAGTAAACAAATTTTCCTAATCTTTCTGTTCAAGCGCCATCTAC” the binding signal was 0.343 RPM ratio (pull-down/input). For “GATGATTGTTCTCCCAGCTGATGAATTTGTGTTCTCGAGTAAACAAATTTTCCTAATCTTTCTGTTCAAGCGCCATCTAC”, the binding signal was 6.29 RPM ratio (pull-down/input). “GATGATTGTTCTCCCAGCTGATGAATTGGGAACTTCGAGTAAACAAATTTTCCTAATCTTTCTGTTCAAGCGCCATCTAC” was tested, and the binding signal was 0.252 RPM ratio (pull-down/input). For “GATGATTGTTCTCCCAGCTGATGAATTATCGTATTCGAGTAAACAAATTTTCCTAATCTTTCTGTTCAAGCGCCATCTAC”, the binding signal was 1.35 RPM ratio (pull-down/input). With “GATGATTGTTCTCCCAGCTGATGAATTTTGCGCCTCGAGTAAACAAATTTTCCTAATCTTTCTGTTCAAGCGCCATCTAC” the binding signal was 2.67 RPM ratio (pull-down/input). In the case of “GATGATTGTTCTCCCAGCTGATGAATTACCCTGATCGAGTAAACAAATTTTCCTAATCTTTCTGTTCAAGCGCCATCTAC”, the binding signal is reported as 0.253 RPM ratio (pull-down/input). In the case of “GATGATTGTTCTCCCAGCTGATGAATTGTTTTTCTCGAGTAAACAAATTTTCCTAATCTTTCTGTTCAAGCGCCATCTAC”, the binding signal is reported as 4.35 RPM ratio (pull-down/input). In the case of “GATGATTGTTCTCCCAGCTGATGAATTTGTGTACTCGAGTAAACAAATTTTCCTAATCTTTCTGTTCAAGCGCCATCTAC”, the binding signal is reported as 6.72 RPM ratio (pull-down/input). For “GATGATTGTTCTCCCAGCTGATGAATTTATCGAGTCGAGTAAACAAATTTTCCTAATCTTTCTGTTCAAGCGCCATCTAC”, the binding signal was 0.379 RPM ratio (pull-down/input). In the case of “GATGATTGTTCTCCCAGCTGATGAATTTATGAATTCGAGTAAACAAATTTTCCTAATCTTTCTGTTCAAGCGCCATCTAC”, the binding signal is reported as 0.946 RPM ratio (pull-down/input). For “GATGATTGTTCTCCCAGCTGATGAATTGGCGGCCTCGAGTAAACAAATTTTCCTAATCTTTCTGTTCAAGCGCCATCTAC”, the binding signal was 0.449 RPM ratio (pull-down/input). In the case of “GATGATTGTTCTCCCAGCTGATGAATTTGTGTATTCGAGTAAACAAATTTTCCTAATCTTTCTGTTCAAGCGCCATCTAC”, the binding signal is reported as 6.95 RPM ratio (pull-down/input). In the case of “GATGATTGTTCTCCCAGCTGATGAATTCGCAATTTCGAGTAAACAAATTTTCCTAATCTTTCTGTTCAAGCGCCATCTAC”, the binding signal is reported as 1.92 RPM ratio (pull-down/input). For “GATGATTGTTCTCCCAGCTGATGAATTCTCAGCTTCGAGTAAACAAATTTTCCTAATCTTTCTGTTCAAGCGCCATCTAC”, the binding signal was 0.293 RPM ratio (pull-down/input). “GATGATTGTTCTCCCAGCTGATGAATTCAGCATTTCGAGTAAACAAATTTTCCTAATCTTTCTGTTCAAGCGCCATCTAC” was tested, and the binding signal was 5.86 RPM ratio (pull-down/input). In the case of “GATGATTGTTCTCCCAGCTGATGAATTTGCTATTTCGAGTAAACAAATTTTCCTAATCTTTCTGTTCAAGCGCCATCTAC”, the binding signal is reported as 5.54 RPM ratio (pull-down/input). In the case of “GATGATTGTTCTCCCAGCTGATGAATTTACCTCCTCGAGTAAACAAATTTTCCTAATCTTTCTGTTCAAGCGCCATCTAC”, the binding signal is reported as 0.573 RPM ratio (pull-down/input). With “GATGATTGTTCTCCCAGCTGATGAATTGTTTTTTTCGAGTAAACAAATTTTCCTAATCTTTCTGTTCAAGCGCCATCTAC” the binding signal was 4.84 RPM ratio (pull-down/input). With “GATGATTGTTCTCCCAGCTGATGAATTTTTCCGTTCGAGTAAACAAATTTTCCTAATCTTTCTGTTCAAGCGCCATCTAC” the binding signal was 0.238 RPM ratio (pull-down/input).
